# From PubChem BioAssay
# The source made the active and inactive calls.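 How the source made its calls, unless noted: active means normalized viability below 100% at a tested concentration; inactive means the rest.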
# How the values were obtained:
# [1] = viability loss with induced miR-34 in A549 – imaging, A549 dox-inducible miR-34, nuclei and caspase counts, primary screen (AID 1347080;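 active means compounds whose cell count with miR-34 switched on is under 0.7 times the count with it off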); settings: A549 miR-34 inducible, Hoechst nuclei count, 48 h
# [2] = MELAS cybrid and Rieske KO viability enhancers – cell-based, MELAS cybrids, Rieske KO mouse fibroblasts, CellTiter-Glo, primary screen (AID 1508586;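 active means mean z-score across replicates of 1.96 or higher in either the MELAS or the Rieske mutant cell line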;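 further: z relative to plate mean and SD of compound and empty wells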); settings: low glucose
# [3] = drug combination growth inhibition, ovarian cancer – cell-based, oncology-focused library, rucaparib conditional, profiling panel (AID 1508598); settings: patient-derived ovarian cancer cells, CellTiter-Glo viability, 144 h, stronger effect = lower value
# [4] = stronger effect = lower value, cell number ratio, induced over uninduced
# [5] = measured here: relative caspase fold change +Dox/-Dox
# [6] = measured here: total cells with miR-34 induction, stronger effect = lower value
# [7] = measured here: total cells without miR-34 induction
# [8] = MELAS cybrid survival, CellTiter-Glo 48 h, stronger effect = higher value
# [9] = Rieske KO mouse fibroblast survival, CellTiter-Glo 72 h
# [10] = at 0.000305 µM, OCI-C5x cells, with rucaparib 10 µM, 100% = cells with rucaparib alone
# [11] = at 0.000305 µM, OCI-C5x cells, without rucaparib
# [12] = at 0.000305 µM, OCI-P5x cells, with rucaparib 20 µM, 100% = cells with rucaparib alone
# [13] = at 0.000305 µM, OCI-P5x cells, without rucaparib
# [14] = at 0.00122 µM, OCI-C5x cells, with rucaparib 10 µM, 100% = cells with rucaparib alone
# [15] = at 0.00122 µM, OCI-C5x cells, without rucaparib
# [16] = at 0.00122 µM, OCI-P5x cells, with rucaparib 20 µM, 100% = cells with rucaparib alone
# [17] = at 0.00122 µM, OCI-P5x cells, without rucaparib
# [18] = at 0.00488 µM, OCI-C5x cells, with rucaparib 10 µM, 100% = cells with rucaparib alone
# [19] = at 0.00488 µM, OCI-C5x cells, without rucaparib
# [20] = at 0.00488 µM, OCI-P5x cells, with rucaparib 20 µM, 100% = cells with rucaparib alone
# [21] = at 0.00488 µM, OCI-P5x cells, without rucaparib
# [22] = at 0.0195 µM, OCI-C5x cells, with rucaparib 10 µM, 100% = cells with rucaparib alone
# [23] = at 0.0195 µM, OCI-C5x cells, without rucaparib
# [24] = at 0.0195 µM, OCI-P5x cells, with rucaparib 20 µM, 100% = cells with rucaparib alone
# [25] = at 0.0195 µM, OCI-P5x cells, without rucaparib
# [26] = at 0.0781 µM, OCI-C5x cells, with rucaparib 10 µM, 100% = cells with rucaparib alone
# [27] = at 0.0781 µM, OCI-C5x cells, without rucaparib
# [28] = at 0.0781 µM, OCI-P5x cells, with rucaparib 20 µM, 100% = cells with rucaparib alone
# [29] = at 0.0781 µM, OCI-P5x cells, without rucaparib
# [30] = at 0.313 µM, OCI-C5x cells, with rucaparib 10 µM, 100% = cells with rucaparib alone
# [31] = at 0.313 µM, OCI-C5x cells, without rucaparib
# [32] = at 0.313 µM, OCI-P5x cells, with rucaparib 20 µM, 100% = cells with rucaparib alone
# [33] = at 0.313 µM, OCI-P5x cells, without rucaparib
# [34] = at 1.25 µM, OCI-C5x cells, with rucaparib 10 µM, 100% = cells with rucaparib alone
# [35] = at 1.25 µM, OCI-C5x cells, without rucaparib
# [36] = at 1.25 µM, OCI-P5x cells, with rucaparib 20 µM, 100% = cells with rucaparib alone
# [37] = at 1.25 µM, OCI-P5x cells, without rucaparib
# [38] = at 5 µM, OCI-C5x cells, with rucaparib 10 µM, 100% = cells with rucaparib alone
# [39] = at 5 µM, OCI-C5x cells, without rucaparib
# [40] = at 5 µM, OCI-P5x cells, with rucaparib 20 µM, 100% = cells with rucaparib alone
# [41] = at 5 µM, OCI-P5x cells, without rucaparib
smiles,measurement,setting,value
CC#C[C@@]1(O)CC[C@H]2[C@@H]3CCC4=CC(=O)CCC4=C3C(c3ccc(N(C)C)cc3)C[C@@]21C (stereo partly drawn),fold change,[1]; [4],0.891 (inactive)
same,fold change,[1]; [5],1.53
same,cell count,[1]; [6],6640
same,cell count,[1]; [7],7460
same,z-score,[2]; [8],-0.469 (inactive)
same,z-score,[2]; [9],0.644
CN(CC(=O)N(Cc1ccc(C2CCCCC2)cc1)c1ccc(C(=O)O)cc1)S(=O)(=O)c1c(F)c(F)c(F)c(F)c1F,fold change,[1]; [4],0.95 (inactive)
same,fold change,[1]; [5],0.314
same,cell count,[1]; [6],3920
same,cell count,[1]; [7],4130
same,z-score,[2]; [8],1.94 (inactive)
same,z-score,[2]; [9],0.483
same,viability,[3]; [10],114% (inactive)
same,viability,[3]; [11],111% (inactive)
same,viability,[3]; [12],97.3% (active)
same,viability,[3]; [13],102% (inactive)
same,viability,[3]; [14],115% (inactive)
same,viability,[3]; [15],111% (inactive)
same,viability,[3]; [16],96% (active)
same,viability,[3]; [17],102% (inactive)
same,viability,[3]; [18],119% (inactive)
same,viability,[3]; [19],111% (inactive)
same,viability,[3]; [20],92.6% (active)
same,viability,[3]; [21],97.4% (active)
same,viability,[3]; [22],118% (inactive)
same,viability,[3]; [23],112% (inactive)
same,viability,[3]; [24],97.6% (active)
same,viability,[3]; [25],95.6% (active)
same,viability,[3]; [26],126% (inactive)
same,viability,[3]; [27],116% (inactive)
same,viability,[3]; [28],93.1% (active)
same,viability,[3]; [29],94.2% (active)
same,viability,[3]; [30],115% (inactive)
same,viability,[3]; [31],111% (inactive)
same,viability,[3]; [32],94.9% (active)
same,viability,[3]; [33],95.1% (active)
same,viability,[3]; [34],114% (inactive)
same,viability,[3]; [35],107% (inactive)
same,viability,[3]; [36],8.63% (active)
same,viability,[3]; [37],75.3% (active)
same,viability,[3]; [38],3.43% (active)
same,viability,[3]; [39],2.98% (active)
same,viability,[3]; [40],0.394% (active)
same,viability,[3]; [41],0.691% (active)
Nc1nonc1C(=Nc1ccc(F)c(Cl)c1)NO,fold change,[1]; [4],0.862 (inactive)
same,fold change,[1]; [5],0.685
same,cell count,[1]; [6],8500
same,cell count,[1]; [7],9860
same,z-score,[2]; [8],-0.315 (inactive)
same,z-score,[2]; [9],1.22
same,viability,[3]; [10],127% (inactive)
same,viability,[3]; [11],108% (inactive)
same,viability,[3]; [12],87% (active)
same,viability,[3]; [13],92.2% (active)
same,viability,[3]; [14],121% (inactive)
same,viability,[3]; [15],110% (inactive)
same,viability,[3]; [16],90.4% (active)
same,viability,[3]; [17],100% (active)
same,viability,[3]; [18],122% (inactive)
same,viability,[3]; [19],114% (inactive)
same,viability,[3]; [20],94% (active)
same,viability,[3]; [21],98% (active)
same,viability,[3]; [22],124% (inactive)
same,viability,[3]; [23],101% (inactive)
same,viability,[3]; [24],99.2% (active)
same,viability,[3]; [25],95.7% (active)
same,viability,[3]; [26],116% (inactive)
same,viability,[3]; [27],107% (inactive)
same,viability,[3]; [28],105% (inactive)
same,viability,[3]; [29],100% (active)
same,viability,[3]; [30],116% (inactive)
same,viability,[3]; [31],107% (inactive)
same,viability,[3]; [32],99.5% (active)
same,viability,[3]; [33],102% (inactive)
same,viability,[3]; [34],127% (inactive)
same,viability,[3]; [35],115% (inactive)
same,viability,[3]; [36],91.9% (active)
same,viability,[3]; [37],99.5% (active)
same,viability,[3]; [38],114% (inactive)
same,viability,[3]; [39],120% (inactive)
same,viability,[3]; [40],79% (active)
same,viability,[3]; [41],90.1% (active)
CCc1c2c(nc3ccc(OC(=O)N4CCC(N5CCCCC5)CC4)cc13)-c1cc3c(c(=O)n1C2)COC(=O)[C@@]3(O)CC,fold change,[1]; [4],1.02 (inactive)
same,fold change,[1]; [5],1.54
same,cell count,[1]; [6],2060
same,cell count,[1]; [7],2030
same,z-score,[2]; [8],0.2 (inactive)
same,z-score,[2]; [9],-0.798
same,viability,[3]; [10],115% (inactive)
same,viability,[3]; [11],112% (inactive)
same,viability,[3]; [12],119% (inactive)
same,viability,[3]; [13],112% (inactive)
same,viability,[3]; [14],114% (inactive)
same,viability,[3]; [15],118% (inactive)
same,viability,[3]; [16],112% (inactive)
same,viability,[3]; [17],114% (inactive)
same,viability,[3]; [18],119% (inactive)
same,viability,[3]; [19],118% (inactive)
same,viability,[3]; [20],106% (inactive)
same,viability,[3]; [21],107% (inactive)
same,viability,[3]; [22],117% (inactive)
same,viability,[3]; [23],110% (inactive)
same,viability,[3]; [24],108% (inactive)
same,viability,[3]; [25],103% (inactive)
same,viability,[3]; [26],112% (inactive)
same,viability,[3]; [27],106% (inactive)
same,viability,[3]; [28],104% (inactive)
same,viability,[3]; [29],106% (inactive)
same,viability,[3]; [30],83.7% (active)
same,viability,[3]; [31],99.6% (active)
same,viability,[3]; [32],88.2% (active)
same,viability,[3]; [33],88.7% (active)
same,viability,[3]; [34],64.4% (active)
same,viability,[3]; [35],62.8% (active)
same,viability,[3]; [36],48.7% (active)
same,viability,[3]; [37],37.8% (active)
same,viability,[3]; [38],35.7% (active)
same,viability,[3]; [39],29.9% (active)
same,viability,[3]; [40],23.9% (active)
same,viability,[3]; [41],13.4% (active)
CCCc1ccc(OCC(=O)N(Cc2nc(-c3cccnc3)no2)C(C)C)cc1,fold change,[1]; [4],0.834 (inactive)
same,fold change,[1]; [5],0.57
same,cell count,[1]; [6],6670
same,cell count,[1]; [7],7990
same,z-score,[2]; [8],-0.333 (inactive)
same,z-score,[2]; [9],0.238
same,viability,[3]; [10],116% (inactive)
same,viability,[3]; [11],115% (inactive)
same,viability,[3]; [12],98% (active)
same,viability,[3]; [13],106% (inactive)
same,viability,[3]; [14],125% (inactive)
same,viability,[3]; [15],122% (inactive)
same,viability,[3]; [16],102% (inactive)
same,viability,[3]; [17],98.6% (active)
same,viability,[3]; [18],129% (inactive)
same,viability,[3]; [19],104% (inactive)
same,viability,[3]; [20],105% (inactive)
same,viability,[3]; [21],101% (inactive)
same,viability,[3]; [22],118% (inactive)
same,viability,[3]; [23],110% (inactive)
same,viability,[3]; [24],97.5% (active)
same,viability,[3]; [25],102% (inactive)
same,viability,[3]; [26],134% (inactive)
same,viability,[3]; [27],114% (inactive)
same,viability,[3]; [28],104% (inactive)
same,viability,[3]; [29],103% (inactive)
same,viability,[3]; [30],120% (inactive)
same,viability,[3]; [31],110% (inactive)
same,viability,[3]; [32],98.3% (active)
same,viability,[3]; [33],101% (inactive)
same,viability,[3]; [34],115% (inactive)
same,viability,[3]; [35],112% (inactive)
same,viability,[3]; [36],103% (inactive)
same,viability,[3]; [37],96.3% (active)
same,viability,[3]; [38],99.7% (active)
same,viability,[3]; [39],111% (inactive)
same,viability,[3]; [40],93.2% (active)
same,viability,[3]; [41],100% (inactive)
